Laboratory results reported in PubChem BioAssay.
Active and inactive are the calls of the source.

Columns and labels:
[1] = target: Albumin (Bos taurus) (UniProt P02769); experiment: bovine serum albumin binders on microarray, profiling panel, artefact control for SMM control protein annotation, biochemical, small-molecule microarray, Alexa647 label, 635/667 nm fluorescence (AID 1118); settings: BSA-A647 binding, fluorescence 635 nm, higher = more signal;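 note: score merges 667 nm emission intensity and signal-to-noise per printed compound spot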
[2] = small-molecule microarray binders of probe aXIP, primary screen, biochemical, NeuroSMM set, 635/667 nm fluorescence (AID 1119); settings: higher = more signal, called active from +8 up or from −8 down;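 note: probe is the protein aXip251-270 applied at 1 µg/mL to compound-printed slides; binding of probe to printed compounds measured as 667 nm fluorescence plus signal to noise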
[3] = small-molecule binders of probe aNOTCH3, primary screen, biochemical, small-molecule microarray, 635/667 nm fluorescence (AID 1120); settings: higher = more signal;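 note: probe is a biotin-tagged antibody raised against NOTCH3 rather than NOTCH3 protein; score merges spot fluorescence near 667 nm with spot signal to noise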
[4] = small-molecule binders of probe aNOTCH2, primary screen, biochemical, small-molecule microarray, 635/667 nm fluorescence (AID 1121); settings: higher = more signal;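 note: score merges feature fluorescence read at 667 nm with its signal to noise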
[5] = target: Carbonic anhydrase 2 (Homo sapiens) (UniProt P00918); experiment: CAII small-molecule binders, profiling panel, biochemical, small-molecule microarray, Alexa647-labelled CAII (AID 1122); settings: CAII-A647 binding fluorescence, higher = more signal
[6] = COS7 lysate on small-molecule microarray, probe aHis, 635 nm (AID 1123); settings: COS7 cell lysate, fluorescence, higher = more signal;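 note: z-score combines 667nm fluorescence intensity with signal-to-noise per printed compound spot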
[7] = compound binding in COS7 lysate, probe aLAP1, primary screen, cell lysate, small-molecule microarray (AID 1124); settings: probe aLAP1, fluorescence, higher = more signal;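 note: lysate comes from COS7 cells expressing LAP1 and is applied at 0.3 µg/mL; score merges spot fluorescence near 667 nm with signal-to-noise over triplicate slides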
[8] = test system: Sam68 (KHDRBS1); experiment: Sam68 small-molecule binders, primary screen, biochemical, small-molecule microarray, 635 nm fluorescence (AID 1125); settings: small-molecule microarray binding, higher = more signal;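 note: score merges 667 nm channel intensity with signal to noise over triplicate slides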
[9] = test system: Chordin-like protein 2 (CHRDL2); experiment: CHRDL2 small-molecule binders, primary screen, biochemical, small-molecule microarray, 635 nm fluorescence (AID 1126); settings: small-molecule microarray binding, fluorescence 635 nm; higher = more signal;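 note: printed compound slides probed with Chrdl2 protein at 4 µg/mL for 1 h at 4 C; score merges 667 nm emission intensity with signal to noise over three replicate slides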
[10] = target: Concanavalin-A (Canavalia ensiformis) (UniProt P02866); experiment: ConA small-molecule binders, primary screen, artefact control for SMM control protein annotation, biochemical, small-molecule microarray, Alexa647 label, 635 nm (AID 1127); settings: ConA-A647 binding fluorescence, higher = more signal;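 note: z combines 667 nm emission intensity with signal-to-noise across three replicate slides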
[11] = anti-His antibody binders, primary screen, artefact control for SMM control protein annotation, biochemical, small-molecule microarray, 635 nm fluorescence (AID 1128); settings: anti-His Alexa647 antibody binding, higher = more signal;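 note: score merges feature fluorescence with signal-to-noise for each printed compound spot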
[12] = test system: Human papillomavirus type 1a E7 protein (residues 1-88); experiment: HPV1a E7 small-molecule binders, primary screen, biochemical, small-molecule microarray, residues 1-88, 635 nm (AID 1129); settings: small-molecule microarray binding, fluorescence 635 nm; higher = more signal
[13] = target: Focal adhesion kinase 1 (Homo sapiens) (UniProt Q05397); experiment: small-molecule microarray binders of FAK, primary screen, biochemical, 635/667 nm fluorescence, BSA, DTT (AID 1130); settings: PTK2 binding, 635 nm fluorescence, higher = more signal;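 note: composite of spot emission at 667 nm and signal to noise over triplicate slides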
[14] = test system: Fibrinogen (Alexa647-labelled); experiment: fibrinogen binders on compound microarrays, profiling panel, artefact control for SMM control-protein annotation, biochemical, small-molecule microarray, 635/667 nm fluorescence (AID 1131); settings: fibrinogen-A647 binding fluorescence, higher = more signal;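 note: z-score merges 667 nm fluorescence with per-spot signal-to-noise over triplicate slides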
[15] = target: Follistatin (Homo sapiens) (UniProt P19883); experiment: follistatin binders on small-molecule microarrays, primary screen, biochemical, small-molecule microarray, 635/667 nm fluorescence (AID 1132); settings: FST binding, 635 nm fluorescence, higher = more signal
[16] = target: Fibroblast growth factor 2 (Homo sapiens) (UniProt P09038); experiment: FGF2 binders on small-molecule microarrays, primary screen, biochemical, small-molecule microarray, 635/667 nm fluorescence (AID 1133); settings: small-molecule microarray binding, FGF2, fluorescence 635/667; higher = more signal
[17] = mitochondrial membrane potential change in A549 cells, profiling panel, cell-based, JC-1 fluorescence, basal, 24 h, 100 nL (AID 1138); settings: higher = more signal;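 note: A549 lung adenocarcinoma cells under basal conditions with no added stimulus; test concentration not given here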
[18] = test system: Lefty1; experiment: Lefty1 binders on small-molecule microarrays, primary screen, biochemical, small-molecule microarray, 635/667 nm fluorescence (AID 1139); settings: small-molecule microarray binding, fluorescence 635/667; higher = more signal
[19] = test system: wheat germ agglutinin (Triticum aestivum), Alexa647-labelled; experiment: wheat germ agglutinin binders on compound microarrays, profiling panel, artefact control for SMM control-protein annotation, biochemical, small-molecule microarray, 635/667 nm fluorescence (AID 1140); settings: WGA-A647 binding, 635 nm fluorescence, higher = more signal;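 note: score merges 667 nm feature emission with signal to noise over triplicate slides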
[20] = target: Luciferin 4-monooxygenase (Photinus pyralis) (UniProt P08659); experiment: firefly luciferase enzyme inhibitors, primary screen, biochemical, luminescence, purified enzyme, 2006 set (AID 1141); settings: SteadyGlo luminescence, 30 min, higher = more signal, called active from +8 up or from −8 down;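 note: cell-free assay with purified firefly luciferase at 100 ng per well in PBS; test concentration not given here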
Sequence of Luciferin 4-monooxygenase (Photinus pyralis) (P08659 whole entry, looked up): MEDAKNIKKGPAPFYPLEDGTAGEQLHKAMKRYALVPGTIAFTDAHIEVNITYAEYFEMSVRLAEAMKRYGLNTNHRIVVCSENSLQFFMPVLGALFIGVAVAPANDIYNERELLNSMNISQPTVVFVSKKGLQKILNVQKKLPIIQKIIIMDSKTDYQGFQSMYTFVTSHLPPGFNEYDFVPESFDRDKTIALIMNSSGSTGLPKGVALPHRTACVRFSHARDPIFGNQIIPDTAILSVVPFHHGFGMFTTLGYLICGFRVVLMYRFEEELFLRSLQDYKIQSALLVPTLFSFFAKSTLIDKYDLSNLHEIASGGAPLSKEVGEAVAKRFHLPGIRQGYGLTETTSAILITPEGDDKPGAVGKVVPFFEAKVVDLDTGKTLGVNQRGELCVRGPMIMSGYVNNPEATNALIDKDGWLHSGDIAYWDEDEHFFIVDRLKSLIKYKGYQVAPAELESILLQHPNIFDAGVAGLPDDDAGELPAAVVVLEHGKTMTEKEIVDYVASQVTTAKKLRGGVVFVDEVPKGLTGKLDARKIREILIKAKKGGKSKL

Sequence of Concanavalin-A (Canavalia ensiformis) (P02866 whole entry, looked up): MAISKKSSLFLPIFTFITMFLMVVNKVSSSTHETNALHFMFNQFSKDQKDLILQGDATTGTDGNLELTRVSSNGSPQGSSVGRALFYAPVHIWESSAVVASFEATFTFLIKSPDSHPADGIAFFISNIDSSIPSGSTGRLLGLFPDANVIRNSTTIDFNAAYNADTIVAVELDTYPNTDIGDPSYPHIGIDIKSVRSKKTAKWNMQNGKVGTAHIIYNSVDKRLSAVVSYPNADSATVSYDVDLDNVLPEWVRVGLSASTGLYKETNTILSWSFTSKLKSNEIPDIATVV
Sequence of Albumin (Bos taurus) (P02769 whole entry, looked up): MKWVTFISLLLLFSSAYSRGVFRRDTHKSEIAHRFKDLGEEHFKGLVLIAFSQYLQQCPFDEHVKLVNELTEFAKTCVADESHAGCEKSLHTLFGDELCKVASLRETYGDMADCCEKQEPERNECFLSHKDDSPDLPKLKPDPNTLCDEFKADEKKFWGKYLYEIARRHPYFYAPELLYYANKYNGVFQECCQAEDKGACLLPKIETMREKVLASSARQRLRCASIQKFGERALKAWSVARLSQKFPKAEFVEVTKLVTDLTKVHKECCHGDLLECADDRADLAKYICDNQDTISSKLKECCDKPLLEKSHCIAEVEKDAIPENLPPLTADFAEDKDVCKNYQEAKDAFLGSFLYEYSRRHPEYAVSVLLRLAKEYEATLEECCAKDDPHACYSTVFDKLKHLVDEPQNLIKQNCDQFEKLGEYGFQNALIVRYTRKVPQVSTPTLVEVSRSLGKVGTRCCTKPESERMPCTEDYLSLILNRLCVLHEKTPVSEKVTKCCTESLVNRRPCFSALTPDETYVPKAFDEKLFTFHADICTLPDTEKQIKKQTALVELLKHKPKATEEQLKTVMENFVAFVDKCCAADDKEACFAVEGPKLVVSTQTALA
Sequence of Fibroblast growth factor 2 (Homo sapiens) (P09038 whole entry, looked up): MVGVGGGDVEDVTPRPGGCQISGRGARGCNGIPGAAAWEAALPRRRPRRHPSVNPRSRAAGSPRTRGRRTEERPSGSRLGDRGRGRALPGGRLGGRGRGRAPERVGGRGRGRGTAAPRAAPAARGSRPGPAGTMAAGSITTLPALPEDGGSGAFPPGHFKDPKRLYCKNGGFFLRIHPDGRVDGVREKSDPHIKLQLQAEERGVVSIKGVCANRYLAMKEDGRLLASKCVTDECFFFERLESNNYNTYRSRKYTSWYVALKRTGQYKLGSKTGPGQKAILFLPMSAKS
Sequence of Focal adhesion kinase 1 (Homo sapiens) (Q05397 whole entry, looked up): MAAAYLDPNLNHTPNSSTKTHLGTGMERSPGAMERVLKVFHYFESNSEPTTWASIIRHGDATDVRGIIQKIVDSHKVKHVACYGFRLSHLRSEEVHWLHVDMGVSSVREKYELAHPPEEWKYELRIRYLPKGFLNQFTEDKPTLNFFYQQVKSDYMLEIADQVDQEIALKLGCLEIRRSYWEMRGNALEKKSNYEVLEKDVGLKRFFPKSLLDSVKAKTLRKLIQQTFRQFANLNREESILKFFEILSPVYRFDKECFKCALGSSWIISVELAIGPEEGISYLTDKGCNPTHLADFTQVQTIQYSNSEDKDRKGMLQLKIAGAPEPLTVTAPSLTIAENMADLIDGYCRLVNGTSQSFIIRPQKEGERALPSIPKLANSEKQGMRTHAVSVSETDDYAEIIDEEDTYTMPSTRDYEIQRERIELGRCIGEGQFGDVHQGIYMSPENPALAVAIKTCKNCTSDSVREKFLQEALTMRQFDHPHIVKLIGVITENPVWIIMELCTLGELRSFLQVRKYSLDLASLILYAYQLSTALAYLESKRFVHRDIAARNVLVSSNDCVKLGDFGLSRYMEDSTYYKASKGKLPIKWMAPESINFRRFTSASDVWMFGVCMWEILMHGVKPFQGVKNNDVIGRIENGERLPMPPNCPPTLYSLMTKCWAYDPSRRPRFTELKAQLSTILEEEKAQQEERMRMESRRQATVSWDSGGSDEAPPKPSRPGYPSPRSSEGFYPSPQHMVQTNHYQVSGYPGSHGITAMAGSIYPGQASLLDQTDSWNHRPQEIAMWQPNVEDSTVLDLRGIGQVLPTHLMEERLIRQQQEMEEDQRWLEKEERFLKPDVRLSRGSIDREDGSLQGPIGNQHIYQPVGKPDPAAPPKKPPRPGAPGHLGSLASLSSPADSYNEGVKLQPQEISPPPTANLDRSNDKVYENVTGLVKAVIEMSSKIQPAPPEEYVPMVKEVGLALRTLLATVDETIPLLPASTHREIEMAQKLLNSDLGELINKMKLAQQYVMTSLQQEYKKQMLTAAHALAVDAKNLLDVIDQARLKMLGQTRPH
Sequence of Follistatin (Homo sapiens) (P19883 whole entry, looked up): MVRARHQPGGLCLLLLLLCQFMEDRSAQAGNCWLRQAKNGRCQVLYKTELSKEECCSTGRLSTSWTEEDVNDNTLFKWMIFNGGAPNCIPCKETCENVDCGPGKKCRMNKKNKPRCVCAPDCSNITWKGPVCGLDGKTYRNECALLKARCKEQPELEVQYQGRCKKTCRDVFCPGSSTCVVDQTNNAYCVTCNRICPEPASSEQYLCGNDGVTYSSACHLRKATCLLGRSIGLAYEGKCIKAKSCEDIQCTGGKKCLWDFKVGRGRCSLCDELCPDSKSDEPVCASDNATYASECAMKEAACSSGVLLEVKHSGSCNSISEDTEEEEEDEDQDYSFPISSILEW

Structure (SMILES) | composite z-score [1] | composite Z-score [2] | composite z-score [3] | composite z-score [4] | composite z-score [5] | composite z-score [6] | composite z-score [7] | composite z-score [8] | composite z-score [9] | composite z-score [10] | composite z-score [11] | composite z-score [12] | composite z-score [13] | composite z-score [14] | composite z-score [15] | composite z-score [16] | z-score [17] | composite z-score [18] | composite z-score [19] | z-score [20]
C[C@]12C(=O)N(CCCCCO)[C@@H]3C(=O)N(c4ccc(Cl)cc4)CC=CC31O[C@@H]1/C=C\CCCOC(=O)C12 (stereo not given in full) | 0.153 | 0.312 (inactive) | -0.376 | -0.14 | -0.247 | -0.947 | -0.615 | -0.698 | -1.12 | -1.02 | -0.39 | -0.711 | -0.83 | -1.47 | -0.271 | -1.27 | 0.428 | -0.431 | -1.31 | -0.576 (inactive)
COCCOC(=O)N1C(=O)[C@@]2(c3cc(C#CCCO)ccc31)[C@H](c1ccc(OCCO)cc1)N1[C@H](c3ccccc3)[C@H](c3ccccc3)OC(=O)[C@H]1[C@@H]2C(=O)N1CCc2cc(OC)c(OC)cc2C1 | -0.627 | 0.443 (inactive) | 0.0893 | -0.0731 | 0.239 | 1.06 | 1.48 | 1.31 | 0.559 | 1.08 | 1.2 | 1.19 | 0.81 | 0.249 | 1.22 | 1.11 | -0.633 | 1.08 | 0.0877 | -0.856 (inactive)
CCCN1C(=O)[C@@]2(Cc3ccccc3)N=C(c3ccc(OCCCO)cc3)O[C@H]2c2ccccc21 | 0.508 | 0.72 (inactive) | 0.204 | 0.0055 | 0.329 | 2.69 | 0.688 | 1.3 | 0.804 | 0.96 | 0.856 | 1.08 | 0.86 | 0.753 | 1.42 | 1.73 | 0.686 | 0.757 | 0.445 | -4.05 (inactive)
CC(C)C[C@@H]1NC(=O)[C@@]23C(=O)N[C@@H](Cc4ccccc4)C2[C@H](C)[C@@]2(C)O[C@H]2C3/C=C/C/C=C\CNC(=O)[C@@H]2CCCN2C1=O (stereo not given in full) | 0.777 | 0.572 (inactive) | -0.0026 | -0.129 | 0.391 | -0.351 | 0.339 | -0.747 | 0.698 | -0.838 | 0.886 | -1.05 | -0.0278 | -0.94 | 0.368 | 0.392 | 0.579 | 0.571 | -0.299 | 0.0046 (inactive)
COC(=O)c1c(CC[C@@H](CO)NC(=O)N[C@@H](C)Cn2cc(C3(O)CCCC3)nn2)oc(C(C)=O)c1C(=O)OC | 0.815 | 0.42 (inactive) | 0.276 | -0.204 | 0.672 | 2.66 | 0.0377 | 0.481 | -0.425 | 0.484 | 0.863 | -0.0221 | -0.118 | 0.188 | 0.511 | 0.0707 | -0.638 | 1.54 | 1.3 | 0.315 (inactive)
CCCCC(CC)C(O)C1C=CC2C(=O)NC(=O)C2N1Nc1ccccn1 (stereo not given) | 0.806 | 0.975 (inactive) | 0.0866 | -0.0071 | 0.677 | 2.53 | 0.321 | 1.27 | -0.105 | 0.86 | 2.27 | 1.17 | 0.178 | 1 | 0.962 | -0.539 | 0.933 | 0.21 | 1.21 | -1.55 (inactive)
COCC(=C=CC[C@@H](O)c1ccccc1OCCO)C[C@@H](O)COCc1ccccc1 | 0.521 | 0.418 (inactive) | 0.779 | 0.365 | 0.73 | 2.22 | 1.04 | 1.04 | -0.463 | 0.244 | 0.477 | 1.01 | -0.134 | 0.357 | 0.403 | 0.456 | 1.8 | 0.317 | 1.05 | -2.4 (inactive)
CN(C)CCCN1C(=O)[C@@]2(Cc3ccccc31)c1ccccc1C(=O)N(Cc1ccccc1)[C@H]2c1ccc(CO)cc1 | -0.153 | 0.634 (inactive) | -0.109 | -0.181 | -0.0077 | -0.258 | -0.485 | 0.347 | 0.757 | 0.544 | -0.201 | -0.153 | -0.0553 | 0.385 | 0.375 | 0.144 | -0.548 | 0.122 | 0.111 | 1.09 (inactive)
COc1cc(NN2C(C(O)c3ccc(I)cc3)C=CC3C(=O)N(C)C(=O)C32)cc(OC)c1OC (stereo not given) | -0.166 | 0.466 (inactive) | 0.163 | 0.0586 | 0.783 | 1.63 | 0.189 | 0.144 | -0.946 | 0.0133 | 2.61 | 0.351 | 1.2 | -0.472 | -0.0712 | -0.893 | 0.223 | -0.595 | 0.701 | -0.977 (inactive)
C=CCNC(=O)[C@H]1[C@@H]2C(=O)O[C@@H](c3ccccc3)[C@@H](c3ccccc3)N2[C@@H](c2ccc(O)cc2)[C@]12C(=O)N(C(=O)OCCOC)c1ccc(C#CC3(O)CCCCCC3)cc12 | 0.624 | 0.282 (inactive) | 0.207 | -0.0519 | 0.39 | 1.08 | -0.0714 | 1.23 | -0.233 | 0.915 | 1.23 | 1.18 | 0.737 | 0.485 | 0.759 | 0.678 | 1.14 | 0.218 | 0.764 | -0.991 (inactive)
CN1C(=O)C2C=CC(C(O)COCc3ccccc3)N(Nc3ccccc3)C2C1=O (stereo not given) | 0.898 | -0.0217 (inactive) | 0.348 | -0.127 | 0.81 | 1.44 | -0.0468 | 0.616 | -0.142 | 0.479 | 0.563 | 0.593 | 0.324 | 0.711 | 0.433 | -0.11 | 1.64 | 0.135 | 0.681 | 0.982 (inactive)
